For one test, the system named is Meloidogyne hapla J2. As to the kind of experiment: proportion of mobile M. hapla J2 relative to DMSO control (fraction of DMSO control); higher = more viable, less nematicidal, active = 0.7 or less. To be noted: 60 µM; 5 days; temperature: 20 °C. In short, it runs like this:
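Compound was pinned to 60 µM final (0.6% v/v DMSO) into 96-well wells, each holding about 25 M. hapla J2 in distilled water. Plates were sealed and shaken for 5 days at 20 °C and 200 rpm, then given 2 µL 1 M NaOH per well. Microscopic mobility scores were normalised to the mean of the plate's own DMSO wells, eight per plate, with two biological replicates averaged.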
`COc1cccc(NC(=O)c2ccccc2-c2nc(-c3ccc(F)cc3)no2)c1`: the “proportion of mobile M. hapla J2” value was 0.822 (inactive).
Regarding `Cc1ccc(C)c(-c2nc(-c3ccc(Cl)cc3)no2)c1`, the “proportion of mobile M. hapla J2” value was 0.93 (inactive).
Turning to `Brc1ccccc1-c1nc(-c2ccccn2)no1`, the “proportion of mobile M. hapla J2” value was 0.678 (active).
For the compound `Cc1cc(OCc2nc(-c3ccncc3)no2)c(C)c(C)c1Br`, the “proportion of mobile M. hapla J2” value is 1.06 (inactive).
For `Brc1ccc(-c2noc(CSc3ccccc3)n2)cc1`, the “proportion of mobile M. hapla J2” value was 1.09 (inactive).
For the compound `CCOc1ccccc1-c1nnc(SCC(=O)NC(C)CC)o1` (stereo not drawn), the “proportion of mobile M. hapla J2” value was 0.951 (inactive).
On the same count and under the same terms, under `COc1ccccc1-c1noc(-c2ccccc2C)n1` stands 0.962 (inactive).
For the compound `COc1ccccc1-c1nnc(SCc2ccc(F)cc2)o1`, the “proportion of mobile M. hapla J2” value is 0.329 (active).
Consider `Cc1ccc(C(=O)Nc2ccccc2-c2nc(-c3ccncc3)no2)cc1C`, for which the “proportion of mobile M. hapla J2” value is 1.06 (inactive).
Still for that read-out and setting: under `Cc1ccc(CSc2nnc(-c3ccncc3)o2)cc1` stands 0.951 (inactive).
As for `COc1ccc(-c2nc(-c3ccc(C(F)(F)F)cc3)no2)cc1`, the “proportion of mobile M. hapla J2” value was 0.966 (inactive).
The same measure, in the same setting: under `COc1ccc(-c2nnc(SCC(=O)Nc3ccc(Br)c(C)c3)o2)cc1` stands 0.999 (inactive).
Same read-out and setting: under `COc1cccc(-c2noc(-c3cccc(F)c3)n2)c1` stands 1.01 (inactive).
`Clc1cc(Br)ccc1OCc1nc(-c2ccncc2)no1`: the “proportion of mobile M. hapla J2” value is 0.953 (inactive).
The same measure, in the same setting: under `Cc1cccc(-c2noc(C3CCCCC3)n2)c1` stands 1.01 (inactive); under `O=C(CSc1nnc(-c2cccc(Cl)c2)o1)N1CCCCC1`, 1 (inactive); under `Cc1ccccc1OCc1nc(-c2cccc(C(F)(F)F)c2)no1`, 0.946 (inactive).
Same read-out and setting: under `O=C(NC1CCCCC1)c1ccccc1-c1nc(-c2ccc(F)cc2)no1` stands 0.863 (inactive); under `CCc1cccc(C)c1NC(=O)CSc1nnc(-c2ccccc2)o1`, 1.04 (inactive).

The subject of another test is Caenorhabditis elegans dauer (daf-2(e1370)). The test can be described thus: proportion of mobile C. elegans dauer larvae relative to DMSO control (fraction of DMSO control); higher = more viable, less nematicidal, active = 0.63 or less; extreme values may be limits of the assay. To be noted: 60 µM; 5 days; temperature: 20 °C. In short, it runs like this:
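Synchronized C. elegans larvae were kept for 48 h at 25 °C on MYOB plates seeded with E. coli OP50 to induce dauer formation, and roughly 20 dauers were transferred into each well of a 96-well plate containing liquid NGM. Compound was pinned in to a final concentration of 60 µM with 0.6% v/v DMSO, and the sealed plates were shaken at 200 rpm for 5 days at 20 °C. The fraction of mobile worms was scored under a dissection microscope against DMSO-only wells and averaged across two biological replicates.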
As to `COc1ccc(-c2noc(CSc3ccc(C)cc3)n2)cc1`, the “proportion of mobile C. elegans dauer larvae” value is 1 (inactive).
Same read-out and setting: under `Ic1ccc(-c2nc(-c3cccnc3)no2)cc1` stands 1 (inactive).
In the case of `c1coc(-c2nnc(-c3ccco3)o2)c1`, the “proportion of mobile C. elegans dauer larvae” value is 1 (inactive).
As to `CCCOc1ccc(-c2nc(-c3ccncc3)no2)cc1`, the “proportion of mobile C. elegans dauer larvae” value was 0.5 (active).
The same measure, in the same setting: under `c1cncc(-c2noc(-c3cccc4ccccc34)n2)c1` stands 1 (inactive); under `Cc1ccc(-c2noc(-c3ccc(Br)cc3)n2)cc1`, 1 (inactive); under `FC(F)(F)c1cccc(-c2noc(-c3cccnc3)n2)c1`, 1 (inactive).
With `COc1ccc(-c2noc(CSc3nc(C)cc(C)n3)n2)cc1`, the “proportion of mobile C. elegans dauer larvae” value is 1 (inactive).
The same measure, in the same setting: under `COc1ccc(-c2nc(C3CCCCC3)no2)cc1` stands 1 (inactive); under `COc1ccccc1-c1nnc(SCc2ccccc2C#N)o1`, 1 (inactive); under `Cc1cc(C)c(C)c(OCc2nc(-c3ccccc3)no2)c1`, 1 (inactive).
On to `Clc1ccc(OCc2nc(-c3cccs3)no2)cc1`, for which the “proportion of mobile C. elegans dauer larvae” value is 1 (inactive).
`Cc1ccc(-c2noc(COc3ccc(Cl)cc3C)n2)cc1`: the “proportion of mobile C. elegans dauer larvae” value was 1 (inactive).
Regarding `O=C(CSc1nnc(-c2ccccc2)o1)Nc1cccc(Cl)c1`, the “proportion of mobile C. elegans dauer larvae” value was 1 (inactive).
Regarding `Cc1cccc(OCc2nc(-c3ccc(Br)cc3)no2)c1`, the “proportion of mobile C. elegans dauer larvae” value is 1 (inactive).
In the case of `O=C(CSc1nnc(-c2ccccc2)o1)Nc1cccc(Br)c1`, the “proportion of mobile C. elegans dauer larvae” value is 1 (inactive).
On the same count and under the same terms, under `Cc1ccc(-c2nnc(SCc3ccccc3F)o2)cc1` stands 1 (inactive).
Take `COc1ccccc1-c1nc(-c2ccccc2Cl)no1`: the “proportion of mobile C. elegans dauer larvae” value is 1 (inactive).
In the case of `CC(C)Oc1ccc(-c2nc(-c3ccccc3)no2)cc1`, the “proportion of mobile C. elegans dauer larvae” value was 1 (inactive).
For `COc1cccc(NC(=O)c2ccccc2-c2nc(-c3ccc(F)cc3)no2)c1`, the “proportion of mobile C. elegans dauer larvae” value is 1 (inactive).
Regarding `Cc1ccc(C)c(-c2nc(-c3ccc(Cl)cc3)no2)c1`, the “proportion of mobile C. elegans dauer larvae” value is 1 (inactive).
As for `Brc1ccccc1-c1nc(-c2ccccn2)no1`, the “proportion of mobile C. elegans dauer larvae” value was 0.738 (inactive).
As for `Cc1cc(OCc2nc(-c3ccncc3)no2)c(C)c(C)c1Br`, the “proportion of mobile C. elegans dauer larvae” value is 1 (inactive).
Regarding `Brc1ccc(-c2noc(CSc3ccccc3)n2)cc1`, the “proportion of mobile C. elegans dauer larvae” value was 1 (inactive).
Take `CCOc1ccccc1-c1nnc(SCC(=O)NC(C)CC)o1` (stereo not drawn): the “proportion of mobile C. elegans dauer larvae” value is 1 (inactive).
As for `COc1ccccc1-c1noc(-c2ccccc2C)n1`, the “proportion of mobile C. elegans dauer larvae” value is 1 (inactive).
The same measure, in the same setting: under `COc1ccccc1-c1nnc(SCc2ccc(F)cc2)o1` stands 1 (inactive); under `Cc1ccc(C(=O)Nc2ccccc2-c2nc(-c3ccncc3)no2)cc1C`, 1 (inactive).
Consider `Cc1ccc(CSc2nnc(-c3ccncc3)o2)cc1`, for which the “proportion of mobile C. elegans dauer larvae” value was 1 (inactive).
Turning to `COc1ccc(-c2nc(-c3ccc(C(F)(F)F)cc3)no2)cc1`, the “proportion of mobile C. elegans dauer larvae” value is 1 (inactive).
As to `COc1ccc(-c2nnc(SCC(=O)Nc3ccc(Br)c(C)c3)o2)cc1`, the “proportion of mobile C. elegans dauer larvae” value was 1 (inactive).
`COc1cccc(-c2noc(-c3cccc(F)c3)n2)c1`: the “proportion of mobile C. elegans dauer larvae” value was 1 (inactive).
Take `Clc1cc(Br)ccc1OCc1nc(-c2ccncc2)no1`: the “proportion of mobile C. elegans dauer larvae” value was 0.929 (inactive).
For `Cc1cccc(-c2noc(C3CCCCC3)n2)c1`, the “proportion of mobile C. elegans dauer larvae” value was 1 (inactive).

Values taken from the supplement of paper PMC11219838.
